This is part of a sample that, as a whole, favours compounds with a hit. Of some 83,000 tested, about 20% had one in any assay.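 Values shown are percent growth following 48 h exposure of cells in 96-well plates to a single concentration of compound; below 10 was considered active.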 Values without a mark were called inactive. The source made the active and inactive calls.

This is an account of results in PubChem BioAssay (NCI).

This test deals with MDA-MB-468 breast. Put plainly: NCI-60 one-dose screen, 48 h (100 = growth as untreated, 0 = no growth, -100 = all killed). The following applies: 10 µM unless noted.
Take `CCCCC[C@H]1C/C=C2/C(=O)C(Cl)=C[C@@H]2C/C=C\CCCC(=O)O1`: the growth is -26.7% (active).
Regarding `C[C@]12CCC3c4ccc(O)cc4C[C@@H](CCCCCCCCCS(=O)CCCC(F)(F)C(F)(F)F)C3C1CC[C@@H]2O` (stereo partly specified), the growth is 88%.
The figure for `C[N+](C)(C)CCOC(OCC[N+](C)(C)C)(c1ccccc1)c1ccccc1` is 128%.
For `Cc1c(Cl)cccc1NC(=O)c1sc2nc3c(cc2c1N)C(=O)CCC3`, the growth is 48.6%.
The figure for `COc1cc2c(cc1OC)C(Sc1ccc(C)cc1)c1c(nc(N)c(C#N)c1N)O2` (stereo unspecified) is -46.7% (active).
Turning to `Cc1ccc(/C=C/CC(=O)Nc2ccc(C(=O)Nc3ccc(F)cc3N)nc2)cn1`, the growth is 4.55% (active).
The figure for `CCOC(=O)C(CC(c1ccccc1)N1CCCCC1)[N+](=O)[O-]` (stereo unspecified) is 49.7%; for `Oc1ccc(N=Cc2ccc(OCc3ccccc3)cc2)cc1` it is 97.6%; for `S=c1nn[nH]n1C1CCCCC1` it is 125%.
The figure for `CCC1CCc2nc3sc(C(=O)Nc4ccccc4F)c(N)c3cc2C1` (stereo unspecified) is 25%.
Take `CN(C)CCNc1cc(-c2ccccc2)nc2ccccc12`: the growth is -33.3% (active).
The figure for `NS(=O)(=O)N(c1cc(C(F)(F)F)cc(C(F)(F)F)c1)C1CCN(Cc2ccc(F)cc2)CC1` is 52.9%.
The figure for `CC(C)=CCC[C@](C)(O)[C@H]1CC[C@]2(C)[C@@H]1CC[C@@H]1[C@@]3(C)CC[C@H](N)C(C)(C)[C@@H]3CC[C@]12C` is 62%; for `Clc1ccc2c(NCCCn3ccnc3)c3oc4ccccc4c3nc2c1` it is 39.7%.
As for `COc1cc(OC)c2c(c1)c1nc3cc(C)c(C)cc3nc1n2CCN(C)C`, the growth is 117%.
The figure for `CCN(CC)C(=O)C1CCN(C(=O)c2ccccc2)CC1` is 109%.
The figure for `O=C(Nc1ccccc1)OCCc1ccccc1` is 99.2%; for `Clc1ccc(-c2cc(-c3ccccc3)nc(NCCNc3ccnc4cc(Cl)ccc34)n2)cc1` it is -79.6% (active); for `O=C(O)c1ccc(-n2c(=O)n(-c3cccc(C(F)(F)F)c3)c(=O)c3cc(-c4ccc(F)cc4F)ccc32)cc1` it is -4.52% (active).
As for `COc1ccc(C2C(c3nn[nH]n3)=C(N)Oc3c2ccc2ccccc32)cc1` (stereo unspecified), the growth was 43.8%.
As for `Cc1cc2nc(CC(=O)c3ccncc3)c(=O)[nH]c2cc1C`, the growth was 102%.
The figure for `CC(C)(C)c1ccc(-c2nnc(-c3nc4ccccc4nc3Cl)o2)cc1` is 7.12% (active).
As for `C[N+](C)(C)c1ncnc2nc[nH]c12`, the growth is 90.3%.
The figure for `CCN(CC)c1ccc2nc3ccc(N=Nc4ccc(N(C)C)cc4)cc3[n+](-c3ccccc3)c2c1` is -65.6% (active); for `COc1cc(Cl)cc(-c2nn(C(=O)NS(=O)(=O)c3ccccc3)cc2-c2ccncc2)c1` it is 89%; for `C=CCOC1=CC(=O)c2ccccc2C1=O` it is 29.2%.
